# How the values were obtained:
# [1] = molecular target: T1, Tyrosine-protein kinase ITK/TSK (Homo sapiens) (UniProt Q08881); settings: at 1 µM;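 also: values are mean percent inhibition of ITK from the GSK PKIS screen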
# T1 sequence (whole entry): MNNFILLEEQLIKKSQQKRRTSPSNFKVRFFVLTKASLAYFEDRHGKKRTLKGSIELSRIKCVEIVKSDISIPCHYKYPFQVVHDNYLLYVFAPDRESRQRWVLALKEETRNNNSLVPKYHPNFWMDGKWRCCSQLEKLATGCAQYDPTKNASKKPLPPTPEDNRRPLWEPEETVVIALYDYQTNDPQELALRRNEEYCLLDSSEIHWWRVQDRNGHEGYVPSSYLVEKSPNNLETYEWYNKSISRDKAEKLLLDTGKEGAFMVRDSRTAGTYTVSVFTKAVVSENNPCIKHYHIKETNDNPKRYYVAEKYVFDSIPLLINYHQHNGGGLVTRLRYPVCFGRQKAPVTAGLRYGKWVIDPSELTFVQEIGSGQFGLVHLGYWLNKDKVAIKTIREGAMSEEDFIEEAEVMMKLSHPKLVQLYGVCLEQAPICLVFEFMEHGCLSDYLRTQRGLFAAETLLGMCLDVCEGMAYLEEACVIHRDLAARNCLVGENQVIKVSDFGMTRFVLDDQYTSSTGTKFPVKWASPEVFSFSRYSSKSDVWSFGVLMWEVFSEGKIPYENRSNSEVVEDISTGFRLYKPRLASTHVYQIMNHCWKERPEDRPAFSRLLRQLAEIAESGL
# [2] = molecular target: Tyrosine-protein kinase JAK1 (Homo sapiens) (UniProt P23458); settings: at 0.1 µM
# [3] = molecular target: Tyrosine-protein kinase JAK1 (Homo sapiens) (UniProt P23458); settings: at 1 µM
# [4] = molecular target: Tyrosine-protein kinase JAK2 (Homo sapiens) (UniProt O60674); settings: at 0.1 µM
# [5] = molecular target: Tyrosine-protein kinase JAK2 (Homo sapiens) (UniProt O60674); settings: at 1 µM
# [6] = molecular target: T2, Tyrosine-protein kinase JAK3 (Homo sapiens) (UniProt P52333); settings: at 0.1 µM
# T2 sequence (whole entry): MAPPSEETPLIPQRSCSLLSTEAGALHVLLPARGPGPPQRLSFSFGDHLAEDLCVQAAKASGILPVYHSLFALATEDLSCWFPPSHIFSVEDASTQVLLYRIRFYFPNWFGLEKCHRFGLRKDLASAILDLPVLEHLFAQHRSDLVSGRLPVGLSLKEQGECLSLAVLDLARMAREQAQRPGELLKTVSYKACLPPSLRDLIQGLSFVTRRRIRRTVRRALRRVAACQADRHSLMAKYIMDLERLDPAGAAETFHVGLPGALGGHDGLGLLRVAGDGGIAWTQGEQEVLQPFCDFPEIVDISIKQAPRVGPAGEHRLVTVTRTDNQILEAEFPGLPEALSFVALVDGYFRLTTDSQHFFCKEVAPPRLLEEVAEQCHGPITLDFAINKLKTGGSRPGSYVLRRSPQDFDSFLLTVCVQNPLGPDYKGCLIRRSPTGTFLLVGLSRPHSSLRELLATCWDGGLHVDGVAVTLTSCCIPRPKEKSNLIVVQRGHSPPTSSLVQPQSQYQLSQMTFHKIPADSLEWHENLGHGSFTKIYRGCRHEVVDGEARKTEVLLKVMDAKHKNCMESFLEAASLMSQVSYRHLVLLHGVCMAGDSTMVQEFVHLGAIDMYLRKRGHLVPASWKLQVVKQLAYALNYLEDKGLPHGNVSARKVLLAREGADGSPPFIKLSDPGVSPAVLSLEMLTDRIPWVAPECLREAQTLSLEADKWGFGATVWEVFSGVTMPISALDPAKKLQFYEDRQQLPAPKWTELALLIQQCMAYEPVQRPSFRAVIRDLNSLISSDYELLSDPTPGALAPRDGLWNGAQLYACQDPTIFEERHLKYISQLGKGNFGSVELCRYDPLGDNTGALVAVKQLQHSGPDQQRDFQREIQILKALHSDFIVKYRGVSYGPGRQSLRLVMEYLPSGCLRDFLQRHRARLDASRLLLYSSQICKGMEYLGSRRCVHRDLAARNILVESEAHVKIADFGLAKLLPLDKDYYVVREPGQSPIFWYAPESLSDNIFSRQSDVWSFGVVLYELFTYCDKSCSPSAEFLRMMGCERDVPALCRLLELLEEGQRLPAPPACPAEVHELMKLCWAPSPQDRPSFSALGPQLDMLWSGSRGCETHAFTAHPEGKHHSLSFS
# [7] = molecular target: T2, Tyrosine-protein kinase JAK3 (Homo sapiens); settings: at 1 µM
# [8] = molecular target: Vascular endothelial growth factor receptor 2 (Homo sapiens) (UniProt P35968); settings: at 0.1 µM
# [9] = molecular target: Vascular endothelial growth factor receptor 2 (Homo sapiens) (UniProt P35968); settings: at 1 µM
# [10] = molecular target: Mast/stem cell growth factor receptor Kit (Homo sapiens) (UniProt P10721); settings: at 0.1 µM;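 also: values are mean inhibition of KIT, from the GSK PKIS dataset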
# Sequence of Mast/stem cell growth factor receptor Kit (Homo sapiens) (P10721 whole entry): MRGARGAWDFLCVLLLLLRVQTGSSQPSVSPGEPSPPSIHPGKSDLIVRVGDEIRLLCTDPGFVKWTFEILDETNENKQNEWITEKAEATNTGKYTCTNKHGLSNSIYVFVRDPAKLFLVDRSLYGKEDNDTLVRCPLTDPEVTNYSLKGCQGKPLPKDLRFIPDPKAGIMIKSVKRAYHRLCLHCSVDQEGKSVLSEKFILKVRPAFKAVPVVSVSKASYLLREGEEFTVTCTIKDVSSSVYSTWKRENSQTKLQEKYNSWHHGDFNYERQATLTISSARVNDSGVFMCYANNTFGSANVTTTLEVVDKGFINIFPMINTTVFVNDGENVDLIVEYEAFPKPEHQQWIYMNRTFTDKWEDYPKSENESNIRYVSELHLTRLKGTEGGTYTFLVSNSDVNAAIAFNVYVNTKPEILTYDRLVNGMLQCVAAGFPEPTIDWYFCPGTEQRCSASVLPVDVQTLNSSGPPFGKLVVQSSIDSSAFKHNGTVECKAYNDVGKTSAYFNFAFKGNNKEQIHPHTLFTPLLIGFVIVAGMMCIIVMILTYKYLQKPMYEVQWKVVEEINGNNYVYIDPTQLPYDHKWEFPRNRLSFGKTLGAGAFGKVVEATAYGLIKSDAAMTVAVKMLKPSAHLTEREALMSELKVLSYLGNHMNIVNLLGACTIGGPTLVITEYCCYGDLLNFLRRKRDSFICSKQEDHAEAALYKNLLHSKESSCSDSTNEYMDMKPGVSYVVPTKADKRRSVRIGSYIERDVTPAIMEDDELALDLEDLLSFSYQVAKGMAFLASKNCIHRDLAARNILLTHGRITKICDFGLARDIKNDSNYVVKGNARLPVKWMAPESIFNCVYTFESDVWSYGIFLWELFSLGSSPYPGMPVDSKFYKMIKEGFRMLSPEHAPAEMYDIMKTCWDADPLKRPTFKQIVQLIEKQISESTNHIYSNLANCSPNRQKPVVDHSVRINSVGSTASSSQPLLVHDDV
# Sequence of Tyrosine-protein kinase JAK1 (Homo sapiens) (P23458 whole entry): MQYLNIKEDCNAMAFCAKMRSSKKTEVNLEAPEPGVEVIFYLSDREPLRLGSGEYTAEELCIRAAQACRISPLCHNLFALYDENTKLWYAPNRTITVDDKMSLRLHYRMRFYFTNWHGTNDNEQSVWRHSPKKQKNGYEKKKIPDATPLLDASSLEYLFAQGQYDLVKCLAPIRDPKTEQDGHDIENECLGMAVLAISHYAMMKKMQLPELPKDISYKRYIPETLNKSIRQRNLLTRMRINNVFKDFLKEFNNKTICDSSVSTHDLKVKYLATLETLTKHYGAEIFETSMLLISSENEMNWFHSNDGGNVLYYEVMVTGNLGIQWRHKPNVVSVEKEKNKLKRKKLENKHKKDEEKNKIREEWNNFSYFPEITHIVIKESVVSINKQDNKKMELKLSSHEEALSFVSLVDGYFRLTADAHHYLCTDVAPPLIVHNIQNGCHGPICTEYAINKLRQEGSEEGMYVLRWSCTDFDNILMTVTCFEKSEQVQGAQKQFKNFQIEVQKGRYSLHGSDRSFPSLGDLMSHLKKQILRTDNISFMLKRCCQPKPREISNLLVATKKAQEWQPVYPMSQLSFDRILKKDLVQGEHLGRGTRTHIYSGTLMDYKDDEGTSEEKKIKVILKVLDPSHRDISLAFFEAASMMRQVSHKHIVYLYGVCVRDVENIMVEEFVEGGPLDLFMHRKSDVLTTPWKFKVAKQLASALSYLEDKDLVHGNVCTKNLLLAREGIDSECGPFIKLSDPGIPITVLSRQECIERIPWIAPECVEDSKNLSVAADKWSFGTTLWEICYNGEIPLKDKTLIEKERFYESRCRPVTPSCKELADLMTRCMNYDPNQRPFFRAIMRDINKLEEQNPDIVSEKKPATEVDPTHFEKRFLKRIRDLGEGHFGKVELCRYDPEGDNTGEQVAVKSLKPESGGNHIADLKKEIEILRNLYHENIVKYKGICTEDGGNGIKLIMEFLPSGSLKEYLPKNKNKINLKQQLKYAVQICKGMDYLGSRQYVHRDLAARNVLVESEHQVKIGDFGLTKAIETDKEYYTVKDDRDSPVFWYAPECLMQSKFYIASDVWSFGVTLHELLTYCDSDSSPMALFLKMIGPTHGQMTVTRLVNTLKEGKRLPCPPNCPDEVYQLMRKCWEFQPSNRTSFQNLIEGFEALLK
# Sequence of Vascular endothelial growth factor receptor 2 (Homo sapiens) (P35968 whole entry): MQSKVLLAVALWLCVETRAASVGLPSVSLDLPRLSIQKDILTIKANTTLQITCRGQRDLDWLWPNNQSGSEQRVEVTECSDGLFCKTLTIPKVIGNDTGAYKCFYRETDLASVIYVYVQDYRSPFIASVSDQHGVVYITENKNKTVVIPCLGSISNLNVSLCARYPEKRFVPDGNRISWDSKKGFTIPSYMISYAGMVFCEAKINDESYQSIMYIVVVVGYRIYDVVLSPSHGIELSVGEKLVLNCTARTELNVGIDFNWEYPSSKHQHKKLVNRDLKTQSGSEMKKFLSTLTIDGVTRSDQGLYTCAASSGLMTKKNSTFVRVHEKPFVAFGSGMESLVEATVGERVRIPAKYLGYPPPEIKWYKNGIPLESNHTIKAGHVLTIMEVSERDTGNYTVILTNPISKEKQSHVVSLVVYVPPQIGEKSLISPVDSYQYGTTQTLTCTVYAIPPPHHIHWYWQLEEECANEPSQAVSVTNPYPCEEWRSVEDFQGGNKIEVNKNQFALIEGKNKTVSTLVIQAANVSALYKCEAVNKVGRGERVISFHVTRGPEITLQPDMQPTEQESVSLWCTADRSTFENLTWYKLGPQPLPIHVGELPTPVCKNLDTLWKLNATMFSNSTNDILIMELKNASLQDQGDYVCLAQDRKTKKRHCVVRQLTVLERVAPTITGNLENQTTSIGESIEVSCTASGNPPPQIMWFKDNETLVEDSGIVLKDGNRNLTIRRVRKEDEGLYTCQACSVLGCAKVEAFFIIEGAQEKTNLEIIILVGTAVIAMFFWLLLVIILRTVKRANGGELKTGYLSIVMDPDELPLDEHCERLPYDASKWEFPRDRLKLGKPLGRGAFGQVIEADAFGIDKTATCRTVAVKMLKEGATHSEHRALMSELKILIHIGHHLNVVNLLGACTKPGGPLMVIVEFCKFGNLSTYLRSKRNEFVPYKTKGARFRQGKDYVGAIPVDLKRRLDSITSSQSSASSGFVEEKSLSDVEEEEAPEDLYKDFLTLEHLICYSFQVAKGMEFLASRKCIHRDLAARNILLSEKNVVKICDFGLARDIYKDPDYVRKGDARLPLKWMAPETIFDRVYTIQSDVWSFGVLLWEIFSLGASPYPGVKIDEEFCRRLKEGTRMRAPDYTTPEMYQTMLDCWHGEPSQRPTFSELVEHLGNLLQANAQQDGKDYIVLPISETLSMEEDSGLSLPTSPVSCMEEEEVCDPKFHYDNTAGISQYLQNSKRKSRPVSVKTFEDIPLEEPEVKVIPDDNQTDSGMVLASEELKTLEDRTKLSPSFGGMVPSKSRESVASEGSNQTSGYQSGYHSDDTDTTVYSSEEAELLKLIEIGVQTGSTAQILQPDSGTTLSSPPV
# Sequence of Tyrosine-protein kinase JAK2 (Homo sapiens) (O60674 whole entry): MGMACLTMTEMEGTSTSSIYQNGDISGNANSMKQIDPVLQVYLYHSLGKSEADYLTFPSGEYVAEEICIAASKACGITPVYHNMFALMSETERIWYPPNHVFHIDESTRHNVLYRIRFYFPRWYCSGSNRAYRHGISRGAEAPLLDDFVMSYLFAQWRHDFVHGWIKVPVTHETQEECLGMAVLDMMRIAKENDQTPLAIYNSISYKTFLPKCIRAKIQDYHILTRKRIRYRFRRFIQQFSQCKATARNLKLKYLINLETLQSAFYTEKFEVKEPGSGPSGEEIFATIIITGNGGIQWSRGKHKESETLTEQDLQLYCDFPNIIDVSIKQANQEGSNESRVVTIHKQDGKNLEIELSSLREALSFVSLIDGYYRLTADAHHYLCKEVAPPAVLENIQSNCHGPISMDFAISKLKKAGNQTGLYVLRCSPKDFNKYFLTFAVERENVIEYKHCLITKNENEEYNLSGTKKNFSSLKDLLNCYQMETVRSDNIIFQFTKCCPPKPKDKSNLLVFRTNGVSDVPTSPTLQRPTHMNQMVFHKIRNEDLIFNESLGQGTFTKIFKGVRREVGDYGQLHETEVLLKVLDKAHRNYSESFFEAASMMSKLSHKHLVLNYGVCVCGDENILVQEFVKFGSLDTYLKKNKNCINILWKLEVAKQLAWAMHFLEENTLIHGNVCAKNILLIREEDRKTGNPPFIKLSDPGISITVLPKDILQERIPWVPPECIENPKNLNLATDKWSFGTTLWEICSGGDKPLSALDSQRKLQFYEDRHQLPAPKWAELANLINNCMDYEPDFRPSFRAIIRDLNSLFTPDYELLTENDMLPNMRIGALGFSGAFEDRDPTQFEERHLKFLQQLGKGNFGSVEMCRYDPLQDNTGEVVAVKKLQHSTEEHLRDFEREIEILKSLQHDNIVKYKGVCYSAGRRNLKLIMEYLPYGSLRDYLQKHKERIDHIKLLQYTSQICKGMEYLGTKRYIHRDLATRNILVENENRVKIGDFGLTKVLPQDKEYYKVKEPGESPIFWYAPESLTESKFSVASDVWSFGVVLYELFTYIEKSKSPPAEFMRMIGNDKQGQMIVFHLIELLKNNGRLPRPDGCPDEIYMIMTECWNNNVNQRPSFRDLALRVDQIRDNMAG
Structure (SMILES),inhibition [1],inhibition [2],inhibition [3],inhibition [4],inhibition [5],inhibition [6],inhibition [7],inhibition [8],inhibition [9],inhibition [10]
O=C(Nc1n[nH]c2cc(-c3cc(F)ccc3F)ccc12)C1CC1,7.94%,3.49%,8.44%,1.64%,1.73%,-0.26%,-0.99%,6.28%,12%,4.01%
CS(=O)(=O)CCNCc1cc(-c2cc3c(Nc4ccc(OCc5cccc(F)c5)c(Cl)c4)ncnc3s2)cs1,3.04%,-1.42%,3.76%,2.28%,5.69%,-2.63%,-0.49%,6.12%,8.97%,7.21%
COc1cc(N2CCN(C(C)C)CC2)ccc1Nc1nc(Nc2ccc(F)cc2C(=O)NC[C@@H](O)CO)c2cc[nH]c2n1,-1.4%,3.78%,12.3%,0.29%,1.56%,-5.03%,-8.11%,5.49%,8.49%,4.46%
c1ccc(Oc2ccc(Nc3ncc(-c4ccccc4)o3)cc2)cc1,2.13%,0.76%,3.56%,1.66%,1.65%,-0.5%,4.13%,4.37%,3.48%,3.26%
Fc1ccc(-c2nc3n(c2-c2ccncc2)CCS3)cc1,-1.9%,2.03%,4.76%,0.84%,1.07%,-4.98%,-4.14%,5.19%,8.03%,5.12%
CCS(=O)(=O)c1ccc(OC)c(Nc2ncc(-c3ccccc3Cl)o2)c1,1.73%,5.17%,-2.96%,1.84%,0.94%,0.9%,4.04%,8.35%,33.8%,17.3%
O=C(NCC1CC1)c1ccc(-c2cccc(C(=O)NC3CC3)c2)cc1,2.71%,0.26%,-6.93%,1.73%,0.94%,-0.66%,0.07%,5.99%,8.55%,1.06%
O=C(Nc1n[nH]c2nc(-c3ccco3)ccc12)C1CC1,2.43%,-0.37%,-0.27%,0.87%,2.09%,0.01%,2.11%,7.28%,14%,3.39%
O=C1Nc2ccccc2/C1=C/Nc1ccc(-n2cncn2)cc1,4.51%,5.01%,29.9%,0.53%,0.69%,-1.1%,6.49%,7.9%,37.3%,21.5%
C/C(Nc1ccc(S(N)(=O)=O)cc1)=C1/C(=O)Nc2ccccc21,4.72%,-6.57%,-1.09%,-0.57%,0.27%,-0.45%,6.44%,9.11%,44.5%,38.4%
Clc1ccc(CNc2nccc(-c3cnn4ncccc34)n2)cc1,1.37%,-0.37%,-0.62%,1.52%,3.6%,-0.04%,2.94%,0.99%,2.77%,5%
N#Cc1ccc(Oc2nccc(-c3c(-c4ccc(F)cc4)ncn3C3CCNCC3)n2)cc1,0.22%,3.07%,3.3%,1.47%,0.75%,-3.92%,1.56%,3.95%,4.78%,6.17%
COc1ccc2ncn(-c3cc(O[C@H](C)c4ccccc4Cl)c(C(N)=O)s3)c2c1,-2.51%,-3.1%,2.15%,1.31%,1.04%,-7%,-5.28%,3.61%,13.4%,4.64%
Nc1nccc(-c2c(-c3ccc(F)cc3)ncn2C2CCC(O)CC2)n1 (stereo not given),0.63%,-6.08%,-2.41%,-0.54%,-0.27%,1.29%,2.69%,2.29%,17.2%,-1.79%
Fc1ccc(-c2ncn(C3CCNCC3)c2-c2ccnc(Oc3ccc(Oc4ccccc4)cc3)n2)cc1,2.41%,1.18%,1.84%,2.34%,3.84%,1.04%,0.1%,2.97%,10.7%,2.94%
c1ccc(-c2n[nH]cc2-c2ccnc(-c3ccc(OCCN4CCOCC4)cc3)c2)nc1,3.99%,6.98%,4.5%,0.47%,-0.22%,6.96%,5.88%,13.7%,60.8%,0.56%
COc1cc2ncn(-c3cc(OCc4ccccc4C(F)(F)F)c(C(C)=O)s3)c2cc1OC,6.89%,2.15%,2.47%,1.06%,-0.01%,-2.98%,-1.59%,3.96%,7.57%,3.46%

Structure (SMILES),inhibition [1],inhibition [2],inhibition [3],inhibition [4],inhibition [5],inhibition [6],inhibition [7],inhibition [8],inhibition [9],inhibition [10]
CN(C)CCCNc1nccc(-c2c(-c3ccc(F)cc3)nn3cc(C(F)(F)F)ccc23)n1,-1.31%,0.29%,-0.9%,0.65%,3.68%,-2.83%,-1.89%,6.32%,11.3%,3.48%
Fc1ccc(-c2ncn(C3CCNCC3)c2-c2ccnc(Oc3ccc4c(c3)OCO4)n2)cc1,3.21%,3.3%,4.29%,0.42%,1.47%,-2.3%,-2.01%,9.3%,12.5%,7.99%
COc1cccc(-n2cnc3c(N/N=C/c4ccncc4)ncnc32)c1,-1.27%,4.44%,16.3%,0.27%,0.37%,-2.48%,-2.19%,-0.11%,11.2%,33.4%
COc1ccc2cc(-c3c(-c4ccncc4)nc(-c4ccc([S+](C)[O-])cc4C)n3C)ccc2c1 (stereo not given),0.95%,-3.09%,4.21%,0.25%,-0.49%,0.51%,0.61%,8.24%,49%,-0.44%
CNC(=O)c1cncc(/C=C/c2c(C)cccc2C)c1,-3.29%,0.62%,-1.32%,2.87%,2.41%,-3.28%,-0.59%,3.77%,3.51%,10.7%
Fc1ccc(-c2ncn(CCCN3CCOCC3)c2-c2ccncc2)cc1,1.2%,1.72%,-1.2%,-0.43%,0.65%,0.1%,1.07%,-0.88%,1%,-3.23%
C[C@@H](Oc1cc(-n2cnc3ccc(OC4CCN(C)CC4)cc32)sc1C(N)=O)c1ccccc1Cl,-1.75%,0.47%,-0.07%,4.66%,2.46%,-5.38%,13.5%,9.62%,40.3%,5.05%
Fc1ccc(-c2c(-c3ccncc3)nc3n2CCS3)cc1,-2.17%,1.7%,10.2%,0.77%,4.51%,-3.51%,2.02%,5.2%,9.29%,3.82%
NS(=O)(=O)c1ccc(N/N=C2\C(=O)Nc3ccc(-c4cnco4)cc32)cc1,-0.93%,1.96%,6.12%,0.38%,5.7%,-4.76%,24.1%,6.94%,39.1%,5.83%
C#Cc1cccc(Nc2ncnc3ccc(OCCCCNCCS(C)(=O)=O)cc23)c1,-2.14%,0.29%,13.4%,1%,0.71%,-4.71%,-3.57%,14.2%,19.6%,4.93%
NC(=O)c1cc(-c2ccncc2)cc(-c2ccccc2)c1N,1.74%,6.03%,4.31%,2.14%,1.86%,-1.25%,-1.1%,3.91%,10.7%,23%
COc1ccc(-c2ccc3c(NC(=O)C4CC4)n[nH]c3n2)cc1,2.25%,2.09%,10.9%,-0.18%,-0.27%,-1%,0.12%,0.66%,3.4%,0.69%
NC(=O)c1ccc(Oc2nccc(-c3c(-c4ccc(F)cc4)ncn3C3CCNCC3)n2)cc1,2.32%,3.88%,0.7%,2.78%,3.18%,-0.36%,-0.92%,4.96%,9.7%,7.24%
Cc1ccc(C(=O)NC2CCC2)cc1-c1ccc(C(=O)NCC2CC2)cc1,1.48%,0.07%,0.59%,0.91%,0.54%,-1.22%,1.06%,3.33%,3.21%,2.49%
CCc1nccc2c1nc(-c1nonc1N)n2CC,1.25%,0.52%,-2.63%,3.71%,2.91%,0%,0.61%,5.64%,17.7%,0.21%
CN(C)c1ccc2c(c1)/C(=C/Nc1ccc(S(N)(=O)=O)cc1)C(=O)N2,3.68%,0.51%,14.2%,0.74%,2.09%,-0.16%,20.4%,14.6%,53.6%,4.04%
O=C(Nc1n[nH]c2nc(-c3ccc(O)cc3)c(Br)cc12)C1CC1,3.5%,15.5%,55%,3.57%,28.4%,11.9%,62.2%,36.2%,71.6%,17.5%
